Experimental data from PubChem BioAssay (NCATS).
Records with an inconclusive call do not appear. The source made the active and inactive calls. Calls come from the whole dose curve; as a rule, active = well fitted inhibition curve with a large enough effect; inconclusive = small, poorly fitted or top-dose-only effect; inactive = flat fitted curve, though single readings scatter. Peptide text beside a SMILES is read from it.

Experiment: qHTS profiling for inhibitors of Plasmodium falciparum proliferation (AID 504749); note: nearly all actives have a fitted effect of over 60% in size;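 for activity, negative = inhibition: 0% = DMSO vehicle and full inhibition = artemisinin control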
Conditions: P. falciparum in erythrocytes, SYBR Green DNA, 72 h
Summary of the method: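 SYBR Green fluorescence of parasite DNA, read after lysis and overnight dark incubation, measured growth over 72 h in erythrocyte culture at 0.3% parasitemia and 2.5% hematocrit. Data normalised to DMSO and 0.29 uM artemisinin, with plate-drift correction.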

[1] = at 28.7 µM (top of the series), parasite line A
[2] = at 28.7 µM (top of the series), parasite line B
Potency is the fitted concentration of half-maximal effect.

CC1(C)S[C@@H]2[C@H](NC(=O)[C@@H](NC(=O)N3CCNC3=O)c3ccccc3)C(=O)N2[C@H]1C(=O)O
activity, negative = inhibition (at 12.8 µM (top of the series), parasite line A): 9.18% (inactive)
activity, negative = inhibition (at 12.8 µM (top of the series), parasite line B): -0.988% (inactive)

O=S(=O)(O)O
activity, negative = inhibition [1]: -14.8% (inactive)
activity, negative = inhibition [2]: 2.3% (inactive)

CO[C@H]1C[C@@H]2CC[C@@H](C)[C@@](O)(O2)C(=O)C(=O)N2CCCC[C@H]2C(=O)O[C@H]([C@H](C)C[C@@H]2CC[C@@H](OCCO)[C@H](OC)C2)CC(=O)[C@H](C)/C=C(\C)[C@@H](O)[C@@H](OC)C(=O)[C@H](C)C[C@H](C)/C=C/C=C/C=C/1C
Potency (parasite line A): 2.24 µM (active)
Potency (parasite line B): 1.12 µM (active)

CCOC(C)=O
activity, negative = inhibition [1]: 0.182% (inactive)
activity, negative = inhibition [2]: 7.53% (inactive)

Nc1c(N=Nc2ccc(-c3ccc(N=Nc4cc(S(=O)(=O)O)c5ccccc5c4N)cc3)cc2)cc(S(=O)(=O)O)c2ccccc12
activity, negative = inhibition [1]: 6.43% (inactive)
activity, negative = inhibition [2]: -3.17% (inactive)

CCCCCC(CC)COC(=O)CC(C(=O)OCC(CC)CCCC)S(=O)(=O)O (stereo not given)
activity, negative = inhibition [1]: 7.28% (inactive)
activity, negative = inhibition [2]: 3.54% (inactive)

CN(C)CCCN1c2ccccc2C(C)(C)c2ccccc21
activity, negative = inhibition [1]: -5.82% (inactive)
activity, negative = inhibition [2]: -11.4% (inactive)

C[C@]12O[C@H](C[C@]1(O)CO)n1c3ccccc3c3c4c(c5c6ccccc6n2c5c31)CNC4=O
Potency (parasite line A): 0.398 µM (active)
Potency (parasite line B): 0.447 µM (active)

C#CCOc1ccc2c(C)cc(=O)oc2c1
activity, negative = inhibition [1]: 3.33% (inactive)
activity, negative = inhibition [2]: 5.62% (inactive)

CC(=O)N[C@@H](CC(=O)O)C(=O)N[C@@H](CCC(=O)O)C(=O)O (Ac-Asp-Glu-OH)
activity, negative = inhibition [1]: 24.6% (inactive)
activity, negative = inhibition [2]: 14.8% (inactive)

CCCCCCCCCCCCCCCC(=O)OCC(COC(=O)CCCCCCCCCCCCCCC)OC(=O)CCCCCCCCCCCCCCC
activity, negative = inhibition [1]: -0.409% (inactive)
activity, negative = inhibition [2]: 9.45% (inactive)

C=CCSSSCC=C
activity, negative = inhibition [1]: 1.87% (inactive)
activity, negative = inhibition [2]: 3.6% (inactive)

CCNC(=O)[C@@H]1CCCN1C(=O)[C@H](CCCN=C(N)N)NC(=O)[C@H](CC(C)C)NC(=O)[C@@H](Cc1c[nH]c2ccccc12)NC(=O)[C@H](Cc1ccc(O)cc1)NC(=O)[C@H](CO)NC(=O)[C@H](Cc1c[nH]c2ccccc12)NC(=O)[C@H](Cc1cnc[nH]1)NC(=O)[C@@H]1CCC(=O)N1
Potency (parasite line A): 4.47 µM (active)
Potency (parasite line B): 5.62 µM (active)

COC(=O)[C@H]1[C@H]2CC3c4[nH]c5ccccc5c4CCN3C[C@@H]2CC[C@@H]1O (stereo not given in full)
activity, negative = inhibition [1]: 14.5% (inactive)
activity, negative = inhibition [2]: 13.8% (inactive)

COC(C(=O)C(O)C(C)O)C1Cc2cc3cc(OC4CC(OC5CC(O)C(O)C(C)O5)C(O)C(C)O4)c(C)c(O)c3c(O)c2C(=O)C1OC1CC(OC2CC(OC3CC(C)(O)C(O)C(C)O3)C(O)C(C)O2)C(O)C(C)O1 (stereo not given)
Potency (parasite line A): 0.158 µM (active)
Potency (parasite line B): 0.224 µM (active)

COc1cc(-c2ccc(-[n+]3nc(-c4ccccc4)nn3-c3ccc([N+](=O)[O-])cc3)c(OC)c2)ccc1-[n+]1nc(-c2ccccc2)nn1-c1ccc([N+](=O)[O-])cc1
Potency (parasite line A): 10 µM (active)
Potency (parasite line B): 11.2 µM (active)

IC(I)I
activity, negative = inhibition [1]: 0.888% (inactive)
activity, negative = inhibition [2]: 2.57% (inactive)

NC(=O)c1ncn(C2OC(CO)C(O)C2O)n1 (stereo not given)
activity, negative = inhibition [1]: -11.3% (inactive)
activity, negative = inhibition [2]: -20.5% (inactive)

CCCCC(C)(O)C/C=C/[C@H]1[C@H](O)CC(=O)[C@@H]1CCCCCCC(=O)OC (stereo not given in full)
activity, negative = inhibition [1]: 0.758% (inactive)
activity, negative = inhibition [2]: 3.16% (inactive)

CC(C(=O)O)c1ccc(N2Cc3ccccc3C2=O)cc1 (stereo not given)
activity, negative = inhibition [1]: 8.3% (inactive)
activity, negative = inhibition [2]: 10.3% (inactive)

CC(O)CO (stereo not given)
activity, negative = inhibition [1]: 8.15% (inactive)
activity, negative = inhibition [2]: 7.84% (inactive)

CN=C(NC#N)Nc1ccc(C2=NNC(=O)C[C@@H]2C)cc1
activity, negative = inhibition [1]: 13.8% (inactive)
activity, negative = inhibition [2]: 8.03% (inactive)

CC1=C(/C=C/C(C)=C/C=C/C(C)=C/C=C/C=C(C)/C=C/C=C(C)/C=C/C2=C(C)C(=O)CCC2(C)C)C(C)(C)CCC1=O
activity, negative = inhibition [1]: -4.18% (inactive)
activity, negative = inhibition [2]: 4.39% (inactive)

CCOC(=O)C1=CC2(CC)CCCN3CCc4c(n1c1ccccc41)C32 (stereo not given)
Potency (parasite line A): 11.2 µM (active)
Potency (parasite line B): 7.94 µM (active)

Cc1ccccc1
activity, negative = inhibition [1]: 1.71% (inactive)
activity, negative = inhibition [2]: 0.119% (inactive)

Cc1cn([C@H]2C[C@H](O)[C@@H](CO)O2)c(=O)[nH]c1=O
activity, negative = inhibition [1]: 4.1% (inactive)
activity, negative = inhibition [2]: -3.41% (inactive)

O=C(O)CN(CCN(CC(=O)O)CC(=O)O)CC(=O)O
activity, negative = inhibition [1]: -1.94% (inactive)
activity, negative = inhibition [2]: 14.3% (inactive)

O=C(O)CCC(=O)C(=O)O
activity, negative = inhibition [1]: 2.78% (inactive)
activity, negative = inhibition [2]: 9.14% (inactive)

CCCC(=O)Nc1ncnc2c1ncn2C1OC2COP(=O)(O)OC2C1OC(=O)CCC (stereo not given)
activity, negative = inhibition [1]: 6.84% (inactive)
activity, negative = inhibition [2]: -4.45% (inactive)

CCC(=O)NCCC1CCc2ccc3c(c21)CCO3 (stereo not given)
activity, negative = inhibition [1]: 6.95% (inactive)
activity, negative = inhibition [2]: 0.538% (inactive)
